Results on 13 molecules are retold here after publication PMC12864922, “TDP-43 directly inhibits mRNA accumulation in neurites through modulation of mRNA stability”.

The chains are these.
B1: ENSMUSG00000058297.485|Spock2 (ssRNA)
RNA: GGGAGUUCUACAGUCCGACGAUCGCUUCGAUAUCCGCAUGCUACUGGAGCUGCCCUACUAAGAGCCUCCUUAGCCCUGGGUGCUGGGAAGGAUGGUGUACGUUGGGGAAGUUUGAGGUUGGAGAGAGUAAAUGUGCCUUGAGAGACCACUCAGAGGUCCCAGGAGGAACGGGGGCGGGGCUUAGCCUGGGAGUUCUGGCAGGAGGCAAAGUUGGUGAGAGUCCUGGGACAUCUUACCCCCAGUGUUCCACAGGAGUCGUGACCACGUGUGAUGGGUGGGCACAGGUCUGCCUUGCUCCAGCCCCUCUUGCGGUCGCACUAGUGUGGAAUUCUCGGGUGUCAAGG
B2: ENSMUSG00000004113.268|Cacna1b (ssRNA)
RNA: GGGAGUUCUACAGUCCGACGAUCGCUUCGAUAUCCGCAUGCUACGUGUUACAAGAAACUGGCAGGAAGGAAAUGGCCCUGGAACAGGCCAGGUGCCUAGAGCUAAGUCAGGCCCCUGGCUUAGCACUAGAAAAAAUAAAACCUCAUGGCUGCUUUGCAAAGGGAAAACCCAUGCUCAGGAAGGUGUUCAGUGUGCACAGAUAGCUGGGAGGCCACGAGAGAAAGGUUGCACACAGACAGGCAGGCACUCCUUGGUGUGGUCUCUCUGUUUUGAAACUUCUGAUGACUUCUUGGUGGCUUGUUGCUCUUGCGGUCGCACUAGUGUGGAAUUCUCGGGUGUCAAGG
B3: ENSMUSG00000029028.187|Lrrc47|67:71 (ssRNA)
RNA: GGGAGUUCUACAGUCCGACGAUCGCUUCGAUAUCCGCAUGCUAGUCAGCGUGUCCCACUAUUCAUGUCCCAUCUCUGUGCAUCCUGACUGCGCACAUCCCAUCUCCGCAACACAACGCAUCUGUACCAGCACACAGCUGCCAUCCCUCGAGCCACAGUGCCUGGUCCUAAGGACCCAGCAGCUGCACAGAGGACUUGGUGGCCCCGUGCCUUGCCAUCUGGCUGAGAAGAGAACCAGACCCUCAGCCUUCCCCCUCGACACCUUCUCGUUGGUGACCUCUGACCUUAAAGGACCAUUUCUACCCUCUUGCGGUCGCACUAGUGUGGAAUUCUCGGGUGUCAAGG
B4: ENSMUSG00000061578.966|Ksr2 (ssRNA)
RNA: GGGAGUUCUACAGUCCGACGAUCGCUUCGAUAUCCGCAUGCUAGCCCUGGAUGUGACUAUAUGUGCUGAGAAGGGAAGGUAGUUUUCCCCCAGAAAGUCCCUUCUAAUAAACAUUGAUGACUUUAGAAUCCAUGACUCAGAAUUUUCCAGAGACCCAAUCCCUCGGGGUCCACUUAGUGAUGGGACCAUACAAGAGUUUAUUUCCAAUUAGAGAAUUGGGUCAACUGGGAAAGGCUUCUUUCCUGGUAACCCUGCUACUGAUACUAUGUUGAAACAGGAAUCGACUCUAACUGCUUUUUGGCCCUCUUGCGGUCGCACUAGUGUGGAAUUCUCGGGUGUCAAGG
B5: ENSMUSG00000031028.668|Tub (ssRNA)
RNA: GGGAGUUCUACAGUCCGACGAUCGCUUCGAUAUCCGCAUGCUAGGCAAAAUUUCUCUAGCUGAGAGCACACUUAGCCAGUUUUCACGCCUAGAACAUAUAUGUCGAUUUGCACAUGAUUGUCUUUUCCUAUUUUGGAGUGGUCAGACAUUUUAUUUUUGUUCAAAAUUAUCUGGAGUUUUAGACAAACUUGCAAAACUGUGCUUUUAUUAAGUGACUUUUUGAAUAAACUUUUUGGUAUUCUGAAGCAAAUGUAUUUAUUUAUUGGUAUGUGCAAUGACAAACUUGGUAUUUUCCCAUAAUGACUCUUGCGGUCGCACUAGUGUGGAAUUCUCGGGUGUCAAGG
B6: ENSMUSG00000061578.140|Ksr2 (ssRNA)
RNA: GGGAGUUCUACAGUCCGACGAUCGCUUCGAUAUCCGCAUGCUAGGCUGUGGCAAGAGAGUUCUGGUGUGUUCUCUCUGUGGGGCUAGCAAUGCCGGGGUUAAGUUCUCCCUCGGUGAUGGAGACGGUCCUGGGUAUGCAUGAUGGGUUACAUGGGUGUGUGUGUGUGUGUAACUGUUUACAAUGGUCUCCCUGCCUCUCACGGGCUGUGUUCCAGGAGAAUGCACAUAGAGAGGUUCUGUGGUCUCUGCUGUCGCCUGGUGCUGAAUCCUGAGUGGUUUCCCCACUGAGGACCCUGUGACCCUCUCUUGCGGUCGCACUAGUGUGGAAUUCUCGGGUGUCAAGG
B7: ENSMUSG00000061578.854|Ksr2|32:36 (ssRNA)
RNA: GGGAGUUCUACAGUCCGACGAUCGCUUCGAUAUCCGCAUGCUAAGAGCAAUACAGGAAAAGGUCAGGGGUGAGAACACACAUUGCCACUUCCUCCAGCUAGGACCUUUGAGCAUCACAUUGUGAAGCCAUCCAGGGACUUGGGGGUUAGGUCAGAGGUAUCAAUACAUCUCCGGAAACAUCGUCACAGAUACCUAGAGGUACUUCAUUGAUCCCUUGAAAAGCAUGUCUUAAUUCUGUUAAGAUGUCAAUCAAGAUUACACAUCUCACUGCUUCACAGGCCAUCAGGGCCCCAUUCUGAGGUCCUCUUGCGGUCGCACUAGUGUGGAAUUCUCGGGUGUCAAGG
B8: ENSMUSG00000090935.379|Synj2bp (ssRNA)
RNA: GGGAGUUCUACAGUCCGACGAUCGCUUCGAUAUCCGCAUGCUAAGAUGCAGGGAUAUUGGUGAGGUGGGAGCUGUCCUGUUUAUGUAACAUCUAAGUUGGUUUUAGAGUACUGAGGAUAGUUGAACCAAGCCUAUUUUUUUUCCACUUUAACAAAAUAAUUUCCUUCUUUUCAGUAAAUUGGCCAGACUAUUAUUUUGACAUAAGAUUAUGAAGAGUUUUCCCGACAGUCUAGCAGUCACUUAACAGAUGUUGAUUGCACAUUAGUUUUGUCAGGACACCUUUAUAAAAAGAGAAAUGCACAUCUCUUGCGGUCGCACUAGUGUGGAAUUCUCGGGUGUCAAGG
B9: ENSMUSG00000061578.1219|Ksr2 (ssRNA)
RNA: GGGAGUUCUACAGUCCGACGAUCGCUUCGAUAUCCGCAUGCUACAGCAUGCUUCACUCUAUGAAUGAGCCGCUGGGAUAUUGACAUGGAGAUGUGUUGAUGGAAAAAGCCUCCACACCCAACAUAACUCUCCAGAGAGAUAUUGAAAGUGAUGGGCAGAGAGUCUGACAAUGACCCAGGGGUCAUUGUGAGUCCUAGGCUGAAUCUGUAAUGGGGUCCAAAGUGCAGGAGAGACUGCAUUCACCUUGUUGGUGGGGUGGGGCUUCUUUCAUUACUUUAAGUAUCUGUAUGGGCUUGAGGCAUGCUCUUGCGGUCGCACUAGUGUGGAAUUCUCGGGUGUCAAGG
B10: ENSMUSG00000090935.669|Synj2bp (ssRNA)
RNA: GGGAGUUCUACAGUCCGACGAUCGCUUCGAUAUCCGCAUGCUAUGGAGUGAGAUGAGUGUGUGCCAGCCAGCAACUCUGUCCUUCUAGGUAACUGGUUCAUGCUGAACCUUGAGAUUCACCACUGUCAGGAGCUCUCUCUCUCUGCUUAGAAUCAUCCAGACAGCGGGCUGGUCAGCCCACAUUAAAUAAGAACAUGUGGGACUAGAAUUCAGUCAACAAUGACAUGUUUCAUCAGGUGGUUAAAAUGUACAGAUUCUGUUGGAAAUGUUCCAUGGUAUUUCAAUAGCCAGAAUGAAGAACUGCUCUUGCGGUCGCACUAGUGUGGAAUUCUCGGGUGUCAAGG
B11: ENSMUSG00000061578.1454|Ksr2 (ssRNA)
RNA: GGGAGUUCUACAGUCCGACGAUCGCUUCGAUAUCCGCAUGCUAGGGUAAAUGAAUGGAUAGGUAUGUGAAUGAAUGGAUGAUGGAUGAAUGGAUGGGUAGGUGGGUAGAUAGGUAUAUGAAUGAAUGGAUGAAUGGAUGGGUGAAUGGAUGGAUAGGUAUGUGAAUAAAUGGAUGGAUGGAUGGAUUGAUUUGUGAAUGAAUGGAUGAAUGGAUGGGUAGGUGGGUGGAUGCAUAGGCAAGUAGAUGAAUGAAUAUGUGGGUAGAAGGGUGAGUGGGUGGAUGAAUGGAUGGAUAGGUUGGUACUCUUGCGGUCGCACUAGUGUGGAAUUCUCGGGUGUCAAGG
B12: ENSMUSG00000061578.1449|Ksr2 (ssRNA)
RNA: GGGAGUUCUACAGUCCGACGAUCGCUUCGAUAUCCGCAUGCUAGGUAUAUAAAUGGAUGGAUGGGUGAUGGAUGGGUAAAUGAAUGGAUAGGUAUGUGAAUGAAUGGAUGAUGGAUGAAUGGAUGGGUAGGUGGGUAGAUAGGUAUAUGAAUGAAUGGAUGAAUGGAUGGGUGAAUGGAUGGAUAGGUAUGUGAAUAAAUGGAUGGAUGGAUGGAUUGAUUUGUGAAUGAAUGGAUGAAUGGAUGGGUAGGUGGGUGGAUGCAUAGGCAAGUAGAUGAAUGAAUAUGUGGGUAGAAGGGUGAGCUCUUGCGGUCGCACUAGUGUGGAAUUCUCGGGUGUCAAGG
B13: ENSMUSG00000061578.1443|Ksr2 (ssRNA)
RNA: GGGAGUUCUACAGUCCGACGAUCGCUUCGAUAUCCGCAUGCUAGCAAGUAGGAUGGAUGGAUGAGUGAGUGGAUAGGUAGGUAUAUAAAUGGAUGGAUGGGUGAUGGAUGGGUAAAUGAAUGGAUAGGUAUGUGAAUGAAUGGAUGAUGGAUGAAUGGAUGGGUAGGUGGGUAGAUAGGUAUAUGAAUGAAUGGAUGAAUGGAUGGGUGAAUGGAUGGAUAGGUAUGUGAAUAAAUGGAUGGAUGGAUGGAUUGAUUUGUGAAUGAAUGGAUGAAUGGAUGGGUAGGUGGGUGGAUGCAUAGGCUCUUGCGGUCGCACUAGUGUGGAAUUCUCGGGUGUCAAGG

Whole data set: some 9,900 sequences, median “r (bound/input frequency ratio)” near 0.7, cut for the highest 2% near 6.5. This excerpt belongs to a sample that is enriched for the highest values.

TDP-43, sequence (Q13148 whole entry): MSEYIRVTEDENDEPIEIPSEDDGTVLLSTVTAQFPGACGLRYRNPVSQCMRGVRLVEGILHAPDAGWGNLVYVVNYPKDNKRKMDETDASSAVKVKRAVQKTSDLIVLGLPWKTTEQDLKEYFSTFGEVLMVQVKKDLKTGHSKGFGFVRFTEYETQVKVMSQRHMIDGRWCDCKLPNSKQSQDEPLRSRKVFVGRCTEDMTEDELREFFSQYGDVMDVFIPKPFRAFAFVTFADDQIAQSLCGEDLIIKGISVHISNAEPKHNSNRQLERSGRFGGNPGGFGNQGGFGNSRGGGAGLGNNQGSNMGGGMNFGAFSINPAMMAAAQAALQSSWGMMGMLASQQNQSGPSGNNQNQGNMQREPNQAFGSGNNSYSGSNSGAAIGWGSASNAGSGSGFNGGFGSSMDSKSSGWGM

This assay deals with TDP-43 (Homo sapiens, UniProt Q13148 1-414). The assay is described as follows: RNA Bind-n-Seq with designed 260-mer pool; 25 mM Tris-HCl, 150 mM KCl, 3 mM MgCl2, BSA (printed 500 mg/mL), 20 units/mL SUPERase IN; pH not stated; 500 nM RNA pool, 1 h, 4 C; TDP-43 5, 50, 500 nM; high values mean tight binding. The following applies: protein: recombinant; tags: SBP (GST cleaved off with PreScission; pGEX-GST-SBP). The procedure, abridged:
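For each oligo, R gives binding as its mapped-read-normalized abundance after pulldown divided by its abundance in input. Bead-captured SBP-tagged TDP-43 (5, 50 or 500 nM) was incubated with 500 nM of an in vitro-transcribed 260-nt 3′ UTR oligo pool for 1 h at 4 °C in 25 mM Tris-HCl, 150 mM KCl, 3 mM MgCl2, BSA and SUPERase IN on streptavidin beads. Washed, biotin-eluted RNA was reverse transcribed, PCR-amplified and sequenced.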
B1: the binding signal is 5.55 R (bound/input frequency ratio). With B2, the binding signal was 0.57 R (bound/input frequency ratio). As to B3, the binding signal is 1.42 R (bound/input frequency ratio). In the case of B4, the binding signal is 0.302 R (bound/input frequency ratio). Regarding B5, the binding signal is 0.159 R (bound/input frequency ratio). As for B6, the binding signal was 5.07 R (bound/input frequency ratio). On to B7, for which the binding signal is 0.103 R (bound/input frequency ratio). Next, B8: 0.043 R (bound/input frequency ratio).

In the case of B9, the binding signal is 0.535 R (bound/input frequency ratio). As to B10, the binding signal was 1.53 R (bound/input frequency ratio). Regarding B11, the binding signal was 2.48 R (bound/input frequency ratio).

As to B12, the binding signal is 3.93 R (bound/input frequency ratio). For B13, the binding signal was 9.18 R (bound/input frequency ratio).
